In ChEMBL document CHEMBL1961873, “Compounds: GSK PKIS; Assays: Nanosyn kinase panel” (2012):

How the values were obtained:
[1] = target: Tyrosine-protein kinase SYK (Homo sapiens) (UniProt P43405); details: at 1 µM
[2] = target: T1, Tyrosine-protein kinase Tec (Homo sapiens) (UniProt P42680); details: at 0.1 µM
T1 sequence (whole entry): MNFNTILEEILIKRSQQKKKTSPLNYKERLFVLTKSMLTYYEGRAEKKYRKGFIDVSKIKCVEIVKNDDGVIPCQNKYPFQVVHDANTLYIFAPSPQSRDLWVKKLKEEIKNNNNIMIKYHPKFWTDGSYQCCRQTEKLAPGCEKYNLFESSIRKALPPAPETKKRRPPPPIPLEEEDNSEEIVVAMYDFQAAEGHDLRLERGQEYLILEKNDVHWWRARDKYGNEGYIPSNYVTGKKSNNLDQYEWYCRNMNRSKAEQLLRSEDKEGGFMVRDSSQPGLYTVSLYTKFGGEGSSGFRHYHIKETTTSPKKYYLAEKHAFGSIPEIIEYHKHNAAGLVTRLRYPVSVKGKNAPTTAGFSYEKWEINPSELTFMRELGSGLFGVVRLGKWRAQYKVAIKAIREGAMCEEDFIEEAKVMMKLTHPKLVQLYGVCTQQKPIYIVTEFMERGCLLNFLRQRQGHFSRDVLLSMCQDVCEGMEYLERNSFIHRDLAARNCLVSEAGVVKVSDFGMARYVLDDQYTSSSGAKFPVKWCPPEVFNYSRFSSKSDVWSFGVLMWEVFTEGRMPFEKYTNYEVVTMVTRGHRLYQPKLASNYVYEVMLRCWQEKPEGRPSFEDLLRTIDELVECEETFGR

[3] = target: T1, Tyrosine-protein kinase Tec (Homo sapiens); details: at 1 µM
[4] = target: Angiopoietin-1 receptor (Homo sapiens) (UniProt Q02763); details: at 0.1 µM
[5] = target: Angiopoietin-1 receptor (Homo sapiens) (UniProt Q02763); details: at 1 µM
[6] = target: T2, Non-receptor tyrosine-protein kinase TNK1 (Homo sapiens) (UniProt Q13470); details: at 0.1 µM
T2 sequence (whole entry): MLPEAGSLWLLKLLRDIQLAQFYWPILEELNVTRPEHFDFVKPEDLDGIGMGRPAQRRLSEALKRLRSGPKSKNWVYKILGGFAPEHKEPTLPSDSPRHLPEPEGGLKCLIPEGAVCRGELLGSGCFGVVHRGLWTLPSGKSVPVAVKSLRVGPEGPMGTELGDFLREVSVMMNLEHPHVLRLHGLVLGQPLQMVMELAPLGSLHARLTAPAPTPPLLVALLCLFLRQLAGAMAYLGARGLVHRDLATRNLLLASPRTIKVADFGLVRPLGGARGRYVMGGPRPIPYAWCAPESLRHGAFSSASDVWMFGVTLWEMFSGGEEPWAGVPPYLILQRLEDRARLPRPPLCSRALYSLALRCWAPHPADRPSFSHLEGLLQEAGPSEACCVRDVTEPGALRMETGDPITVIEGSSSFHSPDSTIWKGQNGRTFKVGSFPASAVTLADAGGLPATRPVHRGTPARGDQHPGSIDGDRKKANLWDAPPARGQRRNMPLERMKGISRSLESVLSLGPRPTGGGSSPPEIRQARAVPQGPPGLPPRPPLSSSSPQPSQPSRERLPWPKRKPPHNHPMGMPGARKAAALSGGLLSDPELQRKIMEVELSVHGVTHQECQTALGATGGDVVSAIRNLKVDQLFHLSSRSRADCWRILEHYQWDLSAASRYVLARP

[7] = target: T2, Non-receptor tyrosine-protein kinase TNK1 (Homo sapiens); details: at 1 µM
[8] = target: Activated CDC42 kinase 1 (Homo sapiens) (UniProt Q07912); details: at 0.1 µM
[9] = target: Activated CDC42 kinase 1 (Homo sapiens) (UniProt Q07912); details: at 1 µM
[10] = target: High affinity nerve growth factor receptor (Homo sapiens) (UniProt P04629); details: at 0.1 µM
[11] = target: High affinity nerve growth factor receptor (Homo sapiens) (UniProt P04629); details: at 1 µM
[12] = target: BDNF/NT-3 growth factors receptor (Homo sapiens) (UniProt Q16620); details: at 0.1 µM
[13] = target: BDNF/NT-3 growth factors receptor (Homo sapiens) (UniProt Q16620); details: at 1 µM
[14] = target: NT-3 growth factor receptor (Homo sapiens) (UniProt Q16288); details: at 0.1 µM
[15] = target: NT-3 growth factor receptor (Homo sapiens) (UniProt Q16288); details: at 1 µM
[16] = target: T3, Tyrosine-protein kinase TXK (Homo sapiens) (UniProt P42681); details: at 0.1 µM
T3 sequence (whole entry): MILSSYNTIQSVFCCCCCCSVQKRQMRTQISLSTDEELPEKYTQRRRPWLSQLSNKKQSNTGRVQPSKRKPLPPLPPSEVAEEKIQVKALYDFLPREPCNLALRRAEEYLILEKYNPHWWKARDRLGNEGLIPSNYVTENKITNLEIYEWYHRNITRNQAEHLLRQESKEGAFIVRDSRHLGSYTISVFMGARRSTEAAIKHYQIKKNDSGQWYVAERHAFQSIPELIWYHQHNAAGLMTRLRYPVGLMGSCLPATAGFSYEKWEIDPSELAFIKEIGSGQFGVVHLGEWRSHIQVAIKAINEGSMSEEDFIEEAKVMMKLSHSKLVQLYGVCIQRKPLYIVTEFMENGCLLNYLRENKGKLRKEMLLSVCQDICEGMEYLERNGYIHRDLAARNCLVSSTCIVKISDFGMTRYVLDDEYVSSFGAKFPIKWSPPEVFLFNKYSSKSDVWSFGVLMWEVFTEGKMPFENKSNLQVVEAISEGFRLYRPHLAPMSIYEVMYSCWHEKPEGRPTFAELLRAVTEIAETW

[17] = target: T3, Tyrosine-protein kinase TXK (Homo sapiens); details: at 1 µM
[18] = target: Non-receptor tyrosine-protein kinase TYK2 (Homo sapiens) (UniProt P29597); details: at 0.1 µM;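 further: each value is a mean of the inhibition readings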
[19] = target: T4, Dual specificity protein kinase TTK (Homo sapiens) (UniProt P33981); details: at 1 µM;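 further: reported figures are mean TTK inhibition at 1 µM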
T4 sequence (whole entry): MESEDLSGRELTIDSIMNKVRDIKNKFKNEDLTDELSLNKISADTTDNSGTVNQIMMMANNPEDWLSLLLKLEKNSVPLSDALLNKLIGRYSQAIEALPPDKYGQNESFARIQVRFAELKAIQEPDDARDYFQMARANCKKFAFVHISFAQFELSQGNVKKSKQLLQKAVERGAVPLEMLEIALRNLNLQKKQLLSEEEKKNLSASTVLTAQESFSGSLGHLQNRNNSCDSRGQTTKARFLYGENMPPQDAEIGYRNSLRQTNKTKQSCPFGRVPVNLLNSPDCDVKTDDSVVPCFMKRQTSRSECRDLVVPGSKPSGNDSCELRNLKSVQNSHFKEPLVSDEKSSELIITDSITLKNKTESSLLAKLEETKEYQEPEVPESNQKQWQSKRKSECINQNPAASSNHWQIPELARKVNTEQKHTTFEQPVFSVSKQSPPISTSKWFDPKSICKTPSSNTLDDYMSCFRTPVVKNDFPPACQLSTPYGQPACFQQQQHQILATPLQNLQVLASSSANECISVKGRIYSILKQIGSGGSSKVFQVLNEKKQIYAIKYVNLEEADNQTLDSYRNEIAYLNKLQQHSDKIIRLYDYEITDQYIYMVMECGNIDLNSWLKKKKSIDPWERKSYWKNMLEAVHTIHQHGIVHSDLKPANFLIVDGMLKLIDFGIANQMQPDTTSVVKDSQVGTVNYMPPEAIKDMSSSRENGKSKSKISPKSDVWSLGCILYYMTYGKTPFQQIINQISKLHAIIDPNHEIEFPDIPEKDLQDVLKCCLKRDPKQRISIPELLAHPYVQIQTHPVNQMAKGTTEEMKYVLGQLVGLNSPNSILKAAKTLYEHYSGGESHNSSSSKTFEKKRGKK

[20] = target: T5, Aurora kinase A (Homo sapiens) (UniProt O14965); details: at 0.1 µM;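 further: each reported value is a mean percent inhibition of Aurora-A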
T5 sequence (whole entry): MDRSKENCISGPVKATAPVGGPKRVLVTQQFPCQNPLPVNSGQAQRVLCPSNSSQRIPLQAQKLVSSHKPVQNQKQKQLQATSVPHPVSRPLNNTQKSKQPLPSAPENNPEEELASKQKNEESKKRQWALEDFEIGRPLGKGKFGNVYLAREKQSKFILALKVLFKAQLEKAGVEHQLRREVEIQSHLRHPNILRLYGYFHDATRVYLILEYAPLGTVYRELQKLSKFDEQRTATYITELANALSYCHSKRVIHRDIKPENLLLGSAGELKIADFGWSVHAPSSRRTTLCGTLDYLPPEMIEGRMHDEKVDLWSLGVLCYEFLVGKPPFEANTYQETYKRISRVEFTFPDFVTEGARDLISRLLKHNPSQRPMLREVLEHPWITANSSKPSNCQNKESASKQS

NT-3 growth factor receptor (Homo sapiens), sequence (Q16288 32-839 limits assumed): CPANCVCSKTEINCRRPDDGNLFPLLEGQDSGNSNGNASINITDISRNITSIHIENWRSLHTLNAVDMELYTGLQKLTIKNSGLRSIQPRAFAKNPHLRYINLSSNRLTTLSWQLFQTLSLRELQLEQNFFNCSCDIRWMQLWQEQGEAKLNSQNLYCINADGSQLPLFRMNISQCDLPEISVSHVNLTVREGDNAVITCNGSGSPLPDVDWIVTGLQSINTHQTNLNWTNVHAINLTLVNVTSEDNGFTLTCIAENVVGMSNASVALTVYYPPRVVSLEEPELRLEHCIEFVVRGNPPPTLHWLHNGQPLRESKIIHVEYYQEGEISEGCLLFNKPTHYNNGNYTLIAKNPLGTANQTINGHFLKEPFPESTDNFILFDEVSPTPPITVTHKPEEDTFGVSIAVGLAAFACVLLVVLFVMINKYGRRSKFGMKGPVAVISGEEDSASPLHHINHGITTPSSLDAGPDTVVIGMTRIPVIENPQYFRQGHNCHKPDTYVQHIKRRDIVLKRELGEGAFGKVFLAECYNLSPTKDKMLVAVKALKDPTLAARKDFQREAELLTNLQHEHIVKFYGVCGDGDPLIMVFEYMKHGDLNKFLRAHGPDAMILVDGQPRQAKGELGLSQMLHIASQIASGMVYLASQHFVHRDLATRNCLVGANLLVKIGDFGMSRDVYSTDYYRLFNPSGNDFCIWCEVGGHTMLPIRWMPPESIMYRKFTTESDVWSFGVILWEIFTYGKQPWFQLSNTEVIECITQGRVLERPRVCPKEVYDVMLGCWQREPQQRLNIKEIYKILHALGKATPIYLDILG
Activated CDC42 kinase 1 (Homo sapiens), sequence (Q07912 whole entry, looked up): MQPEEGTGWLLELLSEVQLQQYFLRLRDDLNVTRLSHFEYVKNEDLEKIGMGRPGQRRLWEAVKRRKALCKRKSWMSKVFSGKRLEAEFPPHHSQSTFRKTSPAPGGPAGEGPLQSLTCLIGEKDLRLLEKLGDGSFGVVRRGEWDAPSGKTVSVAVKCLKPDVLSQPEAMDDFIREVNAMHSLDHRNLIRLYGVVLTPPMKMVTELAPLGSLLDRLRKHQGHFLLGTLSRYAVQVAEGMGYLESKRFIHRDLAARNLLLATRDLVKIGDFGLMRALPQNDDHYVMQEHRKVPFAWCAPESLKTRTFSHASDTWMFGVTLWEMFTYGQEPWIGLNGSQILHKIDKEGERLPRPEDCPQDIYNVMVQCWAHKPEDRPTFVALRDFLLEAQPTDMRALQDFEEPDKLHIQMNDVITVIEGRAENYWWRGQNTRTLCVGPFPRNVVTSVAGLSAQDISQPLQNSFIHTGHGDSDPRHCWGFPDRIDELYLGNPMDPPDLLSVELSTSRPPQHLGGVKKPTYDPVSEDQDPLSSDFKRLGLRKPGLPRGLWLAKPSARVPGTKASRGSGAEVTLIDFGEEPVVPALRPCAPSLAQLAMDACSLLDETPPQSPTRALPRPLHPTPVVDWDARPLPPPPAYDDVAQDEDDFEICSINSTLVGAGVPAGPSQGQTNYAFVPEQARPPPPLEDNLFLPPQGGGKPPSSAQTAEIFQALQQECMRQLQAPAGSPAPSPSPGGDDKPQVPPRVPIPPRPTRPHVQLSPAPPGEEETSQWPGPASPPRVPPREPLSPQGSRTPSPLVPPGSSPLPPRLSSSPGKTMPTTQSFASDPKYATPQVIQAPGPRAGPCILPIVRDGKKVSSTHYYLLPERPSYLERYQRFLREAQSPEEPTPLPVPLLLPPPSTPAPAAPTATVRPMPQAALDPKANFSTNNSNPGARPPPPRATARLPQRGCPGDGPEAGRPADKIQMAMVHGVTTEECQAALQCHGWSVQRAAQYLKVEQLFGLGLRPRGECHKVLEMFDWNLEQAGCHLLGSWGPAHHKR
Angiopoietin-1 receptor (Homo sapiens), sequence (Q02763 whole entry): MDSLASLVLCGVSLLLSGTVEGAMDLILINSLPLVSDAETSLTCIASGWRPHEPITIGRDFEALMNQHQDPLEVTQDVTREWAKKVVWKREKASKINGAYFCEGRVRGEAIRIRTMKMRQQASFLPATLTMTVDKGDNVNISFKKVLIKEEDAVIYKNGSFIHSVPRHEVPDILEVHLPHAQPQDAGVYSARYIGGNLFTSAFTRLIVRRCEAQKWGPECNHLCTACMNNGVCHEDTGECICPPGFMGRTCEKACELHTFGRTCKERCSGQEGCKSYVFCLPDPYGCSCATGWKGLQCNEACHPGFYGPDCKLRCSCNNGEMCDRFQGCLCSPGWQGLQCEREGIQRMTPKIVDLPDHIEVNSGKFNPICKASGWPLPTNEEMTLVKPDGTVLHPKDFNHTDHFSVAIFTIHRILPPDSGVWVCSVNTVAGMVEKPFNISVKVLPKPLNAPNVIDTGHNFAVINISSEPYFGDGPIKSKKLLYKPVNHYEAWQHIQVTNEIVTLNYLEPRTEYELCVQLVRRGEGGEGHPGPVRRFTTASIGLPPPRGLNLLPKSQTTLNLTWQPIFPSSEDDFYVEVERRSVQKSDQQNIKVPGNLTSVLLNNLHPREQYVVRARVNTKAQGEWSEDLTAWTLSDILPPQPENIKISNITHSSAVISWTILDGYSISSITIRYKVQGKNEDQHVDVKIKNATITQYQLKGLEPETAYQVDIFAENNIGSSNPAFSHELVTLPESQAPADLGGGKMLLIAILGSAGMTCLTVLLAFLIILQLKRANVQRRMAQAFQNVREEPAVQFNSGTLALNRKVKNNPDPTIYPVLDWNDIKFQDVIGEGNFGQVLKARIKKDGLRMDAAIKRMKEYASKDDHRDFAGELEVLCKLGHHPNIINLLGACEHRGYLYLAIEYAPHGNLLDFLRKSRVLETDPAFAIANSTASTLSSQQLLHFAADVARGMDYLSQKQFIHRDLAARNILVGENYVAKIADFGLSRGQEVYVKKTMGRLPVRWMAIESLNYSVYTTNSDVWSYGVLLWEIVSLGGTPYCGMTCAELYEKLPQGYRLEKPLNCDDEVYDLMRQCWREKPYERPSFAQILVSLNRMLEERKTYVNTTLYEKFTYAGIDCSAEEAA
High affinity nerve growth factor receptor (Homo sapiens), sequence (P04629 33-796 limits assumed): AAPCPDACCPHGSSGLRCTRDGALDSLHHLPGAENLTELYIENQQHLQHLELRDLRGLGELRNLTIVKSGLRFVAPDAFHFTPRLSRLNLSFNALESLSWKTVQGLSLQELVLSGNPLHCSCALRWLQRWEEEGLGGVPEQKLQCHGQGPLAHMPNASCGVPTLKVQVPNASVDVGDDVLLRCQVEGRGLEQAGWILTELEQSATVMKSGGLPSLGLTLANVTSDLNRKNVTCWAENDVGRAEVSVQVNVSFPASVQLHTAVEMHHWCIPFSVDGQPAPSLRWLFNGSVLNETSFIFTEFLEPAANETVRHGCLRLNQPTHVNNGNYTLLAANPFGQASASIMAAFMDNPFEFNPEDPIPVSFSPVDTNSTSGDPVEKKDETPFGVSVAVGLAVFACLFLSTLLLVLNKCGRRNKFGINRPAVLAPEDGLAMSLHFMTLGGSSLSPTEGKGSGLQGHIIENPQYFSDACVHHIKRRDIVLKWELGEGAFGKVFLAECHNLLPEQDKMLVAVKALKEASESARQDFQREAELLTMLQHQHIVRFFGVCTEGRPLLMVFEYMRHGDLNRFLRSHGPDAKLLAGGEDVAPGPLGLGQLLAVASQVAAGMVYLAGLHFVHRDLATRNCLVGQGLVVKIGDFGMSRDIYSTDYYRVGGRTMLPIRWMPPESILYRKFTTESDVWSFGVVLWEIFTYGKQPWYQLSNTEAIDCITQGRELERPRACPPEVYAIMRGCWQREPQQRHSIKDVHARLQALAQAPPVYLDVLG
BDNF/NT-3 growth factors receptor (Homo sapiens), sequence (Q16620 32-822 limits assumed): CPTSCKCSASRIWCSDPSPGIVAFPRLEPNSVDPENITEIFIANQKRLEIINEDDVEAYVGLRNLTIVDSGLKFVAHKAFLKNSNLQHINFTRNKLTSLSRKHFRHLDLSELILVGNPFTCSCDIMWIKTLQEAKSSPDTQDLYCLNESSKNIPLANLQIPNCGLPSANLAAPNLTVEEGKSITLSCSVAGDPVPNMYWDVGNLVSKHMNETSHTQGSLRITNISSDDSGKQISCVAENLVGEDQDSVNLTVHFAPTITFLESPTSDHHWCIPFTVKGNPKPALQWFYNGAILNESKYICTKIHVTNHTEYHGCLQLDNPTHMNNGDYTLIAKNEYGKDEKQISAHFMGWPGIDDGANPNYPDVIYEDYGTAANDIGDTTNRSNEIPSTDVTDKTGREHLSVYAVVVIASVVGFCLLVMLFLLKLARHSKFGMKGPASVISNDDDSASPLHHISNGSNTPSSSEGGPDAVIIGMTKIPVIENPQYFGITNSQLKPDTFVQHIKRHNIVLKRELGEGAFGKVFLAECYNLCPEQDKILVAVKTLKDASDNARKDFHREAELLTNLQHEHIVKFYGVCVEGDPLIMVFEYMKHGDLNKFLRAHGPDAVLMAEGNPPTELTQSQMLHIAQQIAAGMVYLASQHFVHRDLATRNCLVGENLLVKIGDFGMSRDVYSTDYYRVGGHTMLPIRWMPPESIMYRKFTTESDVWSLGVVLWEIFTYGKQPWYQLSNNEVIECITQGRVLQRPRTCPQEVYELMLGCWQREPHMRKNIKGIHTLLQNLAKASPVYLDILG

| SMILES | inhibition [1] [%] | inhibition [2] [%] | inhibition [3] [%] | inhibition [4] [%] | inhibition [5] [%] | inhibition [6] [%] | inhibition [7] [%] | inhibition [8] [%] | inhibition [9] [%] | inhibition [10] [%] | inhibition [11] [%] | inhibition [12] [%] | inhibition [13] [%] | inhibition [14] [%] | inhibition [15] [%] | inhibition [16] [%] | inhibition [17] [%] | inhibition [18] [%] | inhibition [19] [%] | inhibition [20] [%] |
| --- | --- | --- | --- | --- | --- | --- | --- | --- | --- | --- | --- | --- | --- | --- | --- | --- | --- | --- | --- | --- |
| COc1cccc(-n2ncc3c(N/N=C/c4ccncc4)ncnc32)c1 | 9.95 | 6.13 | 17.2 | 6.02 | 37.5 | 10.1 | 52.3 | 2.06 | 9.3 | 3.46 | 12.8 | 7.74 | 37.6 | 8.44 | 36.9 | 4.8 | 18.6 | -2.74 | 18.5 | 12.1 |
| NC(=O)c1sc(-n2cnc3cc(C(F)(F)F)ccc32)cc1OCc1ccccc1Br | 1.46 | 1.68 | 3.28 | 2.07 | 3.72 | 1.72 | 5.51 | 0.49 | 1.45 | -0.62 | -0.05 | 3 | 1.49 | 1.41 | 2.25 | 1.4 | 3.45 | 0.53 | 3.54 | 1.18 |
| COc1cc2c(cc1Nc1nc(Nc3ccsc3C(N)=O)c3cc[nH]c3n1)N(C(=O)CN(C)C)CCC2 | 11.2 | -0.19 | 4.36 | 6.04 | 10.5 | 32.3 | 80.2 | 0.24 | 13.2 |  |  | -0.6 | 3.59 | -1.52 | 3.92 | -2.39 | -1.59 | -8.98 | 36.4 | 2.03 |
| CCn1c(-c2nonc2N)nc2c(C#CC(C)(C)O)ncc(OC[C@@H]3CCCN3)c21 | -4.11 | 0.03 | 1.67 | -0.35 | 4.39 | 2.04 | 1.67 | -0.73 | -0.46 | -2.99 | -3.52 | -0.66 | 0.79 | 1.15 | -0.37 | -0.98 | 1.67 | -0.97 | 4.1 | 3.07 |
| NS(=O)(=O)c1ccc(-c2ccc3c(NC(=O)C4CC4)n[nH]c3c2)cc1 | -2.49 | 4.93 | 10.3 | 1.08 | 6.97 | 2.11 | 4.7 | 1.28 | 1.95 | 3.82 | 0.03 | 0.8 | 5.39 | 2.06 | 9.04 | 3.28 | 4.88 | -5.6 | 7.86 | 3.44 |
| NS(=O)(=O)c1ccc(N/C=C2\C(=O)Nc3ccc4ncsc4c32)cc1 | -8.48 | 1.96 | 10.6 | 0.38 | 10.4 | 6.89 | 37.8 | 0.75 | 1.83 | 9.04 | 51.3 | 19.1 | 65.9 | 21.6 | 66.9 | -0.44 | 10.8 | 1.37 | 62.4 | 30 |
| CCn1c(-c2nonc2N)nc2c(C#CC(C)(C)O)nc(O[C@@H](CN)c3ccccc3)cc21 | 0.56 | 0.79 | 5.82 | 2.63 | 11.4 | -3.17 | -3.26 | -0.88 | -1.74 | -3.19 | 0.16 | -1.86 | 1.16 | -1.62 | 0.7 | 2.06 | 2.31 | 2.96 | 8.72 | 0.22 |
